In the supplement of paper PMC10338343:
± gives the standard deviation.

What follows are sequences tested on MILI (PIWIL2) piRISC loaded with L1MC piRNA (26 nt) (assay: pre-steady-state target cleavage rate (min^-1); guide: L1MC piRNA 5'p-UAACUAAAUACUAUGCAAGCUGUAGG; MIWI and MILI are mouse PIWI proteins and EfPiwi is from a freshwater sponge; tags in brackets are library labels; higher = faster piRNA-guided slicing of the target). Conditions: auxiliary factor: 500 nM mouse GTSF1.
Summary of the method: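 Active affinity-purified piRISC carrying one synthetic guide (1 nM) was mixed with a transcribed, DNA-blocked target RNA library […] in HEPES–potassium acetate buffer at 33 °C for 0–8 or 0–960 min, with or without 500 nM GTSF1 partner protein. Uncleaved targets were then sequenced and normalised to depth and to weakly complementary targets. Three trials were pooled, and k3 was capped at 0.0001 min^-1. A burst-and-steady-state fit was applied to obtain the pre-steady-state cleavage rate.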
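Further: 1 nM active piRISC with 0.1 nM target library at 33 °C single turnover.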

Sequence | pre-steady-state target cleavage rate
UCCUCCUACAGCUUGCAAAGUAUUUACAAA | 0.0935 ± 0.021
UCCUGGAACAGCUUGCAAAGUAUUUACAAA | 0.0328 ± 0.01
UCCUGGAUGUCGUUGCAUAGUUUUUAGUAA | 0.00481 ± 0.004
UCCUGGAUCAGCUACGAUAGUAUUUAGUAA | 0.0254 ± 0.0088
UCCUGGAACAGCUUGCAUAGUUAAUAGUAA | 0.0133 ± 0.0056
UCCUGGAUGUCGAUGCAUAGUAUUUAUUUA | 0.0578 ± 0.015
UCCUGGAUGUGCUUGCAUAGUAUAUAGUAA | 0.0253 ± 0.0079
UCCUGGAUGAGCUUGCAUAGUAUUAUCUUA | 0.00985 ± 0.0048
UCCUGGUACAGCUUGCAUUGUAUUUACUUA | 0.05 ± 0.015
UCCUGGAUGUGCUUGCAUAGUAAUAAGUUA | 0.0448 ± 0.016
UCCUGGAUCAGCUUGCUAUGUAUUUAGUAA | 0.00621 ± 0.0032
UCCUCCUACUGCUUGCAUAGUAUUUUCAAA | 0.0284 ± 0.0085
UCCUGGAUCAGCUUGCAUAGUUAAUAGUAA | 0.0192 ± 0.0068
UCCUGCUACAGGAAGCAUAGUAUUUACAAA | 0.0258 ± 0.008
UCCUGGAUCAGCUUGCAUAGUAUUUUCUUA | 0.0452 ± 0.013
UCCUGGUACAGCUUGCAUAGAUUUUACAAA | 0.00751 ± 0.0049

Sequence | pre-steady-state target cleavage rate
UCCUGGAUCAGCUUGCAUACUAUUUUCAAA | 0.00818 ± 0.004
UCCUGGAUGUGCUAGCAUAGUAUUAAGUUA | 0.0987 ± 0.014
UCCUGGAAGUGCUUGCAUAGUAUUUAGUAA | 0.136 ± 0.022
UCCUGGAACAGCUUGCAUAGUAUAAUGAAA | 0.0341 ± 0.013
UCCUGCUACUCGUUGCAUAGUAUUUAGAAA | 0.179 ± 0.032
UCCUGGUACUCCUUGCAUAGUAUUUACAAA | 0.0123 ± 0.006
UCCUCCUACAGCUACCAUAGUAUUUAGAAA | 0.0576 ± 0.019
UCCUGGAUGUCCAUGCAUACUAUUUAGUUA | 0.0122 ± 0.0052
UCCUGGAACAGCUUGCAUAGUAUUUAUUA | 0.046 ± 0.014
UCCUGGAUGUCGUUGCAUAGUAAUUAGUAA | 0.0579 ± 0.013
UCCUGGAACAGCUUGCAUAGAAUAUAGUUA | 0.0426 ± 0.011
UCCUGGAUCAGCUUGCAAAGAAUUUAGUUA | 0.0118 ± 0.0054
UCCUGGAUGAGCAAGCAUAGUAUUUAGAAA | 0.0674 ± 0.015
UCCUGGAUCAGCUUGGAUAGAAUUUAGUUA | 0.0242 ± 0.0065
UCCUGGAUGAGCUUGGAUAGAAUUUAGUUA | 0.0131 ± 0.0067
UCCUGGUACAGCUUGCAUAGUAUUUAUUA | 0.042 ± 0.016

Same assay, conditions: auxiliary factor: none (no GTSF1)

Sequence | pre-steady-state target cleavage rate
UCCUGGAUGUCGAACGUUAGCAUUUAGUUA | < 0.0001
UCCUGGAUGUCGAACGUAAGUUUUAGUUA | < 0.0001
UCCUGGAUGUCGAAGCAGUAGUAUUUAGUUA | < 0.0001
UCCUGGAUGUCGAACGAAUAGUAUUUAGUUA | < 0.0001
UCCUGGAUGUCGAACCAUACAAUUUAGUUA | < 0.0001
UCCUGGAUGUCGAACGUAUGUAUUUAGUA | < 0.0001
UCCUGGAUCAGCUACGAUAGUAUUUUCAAA | < 0.0001
UCCUGGAUGUCGUUCCAAAGUAUUUAGUUA | < 0.0001
